The record followed here is PubChem BioAssay (NCATS).

Unmarked numbers belong to inactive results. The call rests on the fitted dose curve; in most records, active means well fitted inhibition curve with a large enough effect; inconclusive means small, poorly fitted or top-dose-only effect; inactive means no such curve, though single readings can be large or run the other way.

This test can be described thus: qHTS assay for measurement of the activity of small molecule inhibitors on Zika virus induced Caspase-3 activity in human astrocytoma cells (AID 1224859).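 Further: plate controls were ZIKV-infected untreated cells for no effect and uninfected cells for full effect.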 Particulars: SNB-19 ZIKV-induced caspase-3/7, luminescence, 6 h; series mostly up to 45.7 µM; activity change, negative = inhibition: at the top concentration. An outline of the steps:
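Luminescent caspase-3/7 read-out (30 min reagent, room temperature) in human SNB-19 cells infected 6 h with ZIKV (2 FFU/cell) after 1 h compound pre-incubation; Data were normalised to uninfected and infected wells.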
A general note: qHTS replaces the single test concentration by a dilution series.
As for `COc1ccc2c(c1O)-c1cccc3c1[C@@H](C2)N(C)CC3`, the “activity change, negative = inhibition” value was 2.52%. On to `CC12NC(Cc3ccccc31)c1ccccc12` (stereo not given), for which the “activity change, negative = inhibition” value is -7.36%. The same measure for `COc1ccc2c(c1)c(CCN1CCOCC1)c(C)n2C(=O)c1cccc(Cl)c1Cl`: -5.32%; for `CCCn1c(C)c(C(=O)c2ccc3ccccc3c2)c2ccccc21`: 3.73%. Under `CCCN(CCC)[C@H]1CCc2c(F)ccc(O)c2C1` stands -11.9%; under `N[C@@H](Cn1oc(=O)[nH]c1=O)C(=O)O`, 7.23%; under `Nc1ccc(CCN2CCN(c3cccc(C(F)(F)F)c3)CC2)cc1`, -5.02%. In the case of `O=C(O)c1cc[c]([Hg][Cl])cc1`, the “activity change, negative = inhibition” value is -8.66%.

Turning to `CCCN(CCC)CCc1c[nH]c2ccc(C(N)=O)cc12`, the “activity change, negative = inhibition” value was -1.69%. As to `CC(=O)OCC1=C(C(=O)O)N2C(=O)[C@@H](NC(=O)CCC[C@@H](N)C(=O)O)[C@H]2SC1`, the “activity change, negative = inhibition” value is 2.7%.

Take `C#CCN[C@H](C)Cc1ccccc1`: the “activity change, negative = inhibition” value is -7.47%.

Turning to `C[N+]1(C)CCN(c2ccccc2)CC1`, the “activity change, negative = inhibition” value was 4.45%. The same measure for `CN(N=O)c1cc(O)ccc1O`: -27.8%; for `N[C@@H](Cn1ccc(=O)[nH]c1=O)C(=O)O`: -1.61%; for `CN(N=O)c1ccc(O)c(O)c1`: -4.43%. Under `NC(C(=O)O)c1cc(=O)[nH]o1` (stereo not given) stands 17.6%; under `CCCSP(=O)(OCC)SCCC`, -5.55% [at 92.8 µM]. Consider `C=CCN1CCc2cccc3c2[C@H]1Cc1ccc(O)c(O)c1-3`, for which the “activity change, negative = inhibition” value was 4.28%. For the molecule `C[N+](C)(C)CCOC(=O)CBr`, the “activity change, negative = inhibition” value is -2.74%. Under `C[N+]1(C)C2CCC1CC(OC(=O)c1c[nH]c3ccccc13)C2` (stereo not given) stands -1.26%; under `CNc1ccc2oc(C[C@H]3O[C@@]4(CC[C@H]3C)O[C@H]([C@H](C)C(=O)c3ccc[nH]3)[C@H](C)C[C@H]4C)nc2c1C(=O)O`, 21.5%.

With `N#C/C(=C/c1ccc(O)c(O)c1)C(N)=S`, the “activity change, negative = inhibition” value is -10.5%.

With `O=C1C=CC(=O)C=C1`, the “activity change, negative = inhibition” value was 3.41%. For `NC(N)=Nc1ccc2[nH]c3c(c2c1)C[C@@]1(O)[C@H]2Cc4ccc(O)c5c4[C@@]1(CCN2CC1CC1)[C@H]3O5`, the “activity change, negative = inhibition” value was 22.8%. The same measure for `C[C@@H]1[C@@H]2Cc3ccc(O)cc3[C@@]1(C)CCN2CC1CC1`: 3.24%.

For the molecule `N#CCCN`, the “activity change, negative = inhibition” value was -8.67%. The same measure for `Cc1o[nH]c(=O)c1CC(N)C(=O)O` (stereo not given): -6.44%; for `CCN(CCCl)Cc1ccccc1Br`: -14.2%; for `COc1ccc(CNC(=O)/C=C/c2ccc3[nH]cc(CCN(C)C)c3c2)cc1`: -6.59%.

For `Cc1[nH]c2ccc(O)cc2c1CCN`, the “activity change, negative = inhibition” value was -10.5%. The same measure for `C[N+]1(C)CCOC(O)(c2ccc(-c3ccc(C4(O)C[N+](C)(C)CCO4)cc3)cc2)C1` (stereo not given): -7.87%. The same measure for `CC(C)(O)[C@@H]1C2OC(=O)[C@@H]1[C@]1(O)C[C@H]3O[C@]34C(=O)O[C@H]2[C@]14C` (tested in a mixture with another compound): -0.836%; for `C/C(O)=C(\C#N)C(=O)Nc1cc(Br)ccc1Br`: 7.8%. The same measure for `CCCN(CCC)C1Cc2cc(OC)c(OC)cc2C1`: 8.94%; for `Cc1c2ccncc2c(C)c2c1[nH]c1ccccc12`: 7%; for `CN1CC[C@@]2(C)c3cc(O)ccc3N(C)C12` (stereo not given in full): -1.35%.

Turning to `C[C@H](Cc1ccc2c(c1)OC(C(=O)O)(C(=O)O)O2)NC[C@H](O)c1cccc(Cl)c1`, the “activity change, negative = inhibition” value is 3.97%.

Turning to `CCNC(=O)[C@H]1O[C@@H](n2cnc3c(N)ncnc32)[C@H](O)[C@@H]1O`, the “activity change, negative = inhibition” value was -7.89%. Under `C=CCN1CC[C@]23c4c5ccc(O)c4O[C@H]2/C(=N/NC(=O)c2ccccc2)CC[C@@]3(O)[C@H]1C5` stands -13.9%; under `CCCN1CC[C@@H]2c3cc(O)ccc3CC[C@@H]21`, 9.64%.
